Drawing on PubChem BioAssay (NCATS), this text covers Potency and outcome for 38 compounds.

Values joined by “and” are separate entries in the source; they are usually repeats but may differ in a detail not shown here. Equal values may be shown once. Inconclusive results are not listed. Some structures have more than one record in an assay (separate samples or runs), and their calls can disagree. Active and inactive are the calls of the source. Unless noted, the call rests on the fitted dose curve; in most records, active means well fitted curve in the direction sought with a large enough effect; inconclusive means small, poorly fitted or top-dose-only effect, or another doubt; inactive means no such curve, though single readings can be large; an effect the other way counts as inactive or inconclusive.

Assay [1] is described as follows: Natriuretic polypeptide receptor (hNpr1) antagonism - Pilot counterscreen GloSensor control cell line (AID 1347045; calls by dose curve; further: potency means the concentration at half of the fitted maximal effect). The essentials: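 Cells were first seeded and incubated overnight at 37C, then loaded with 2% GloSensor substrate for 2 h. Compounds were added for 30 min at room temperature, followed by a baseline read, 50 uM SNP and a final read after 20 min.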
On the technique in general: A counterscreen serves to expose hits that act by an unwanted route or on another target.

For assay [2], the target named is Atrial natriuretic peptide receptor 1 (Homo sapiens) (UniProt P16066). The assay can be described thus: Natriuretic polypeptide receptor (hNpr1) antagonism - Pilot screen (AID 1347049; calls by dose curve;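 further: HEK293 cells with hNpr1 and GloSensor cGMP luciferase stimulated by 0.1 nM hNppA; agonist-evoked cGMP luminescence read 20 min after hNppA addition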; further: potency means the concentration at half of the fitted maximal effect). Put shortly:
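Receptor antagonism read as cGMP-dependent luminescence in hNpr1/pGS-40F HEK293 cells: pre-read after 30 min compound exposure, post-read 20 min after hNppA agonist at 0.1 nM final, all at room temperature, protected from light; A-71915 titration as control.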

Assay [3] addresses Atrial natriuretic peptide receptor 2 (Homo sapiens) (UniProt P20594). The assay can be described thus: Natriuretic polypeptide receptor (hNpr2) antagonism - Pilot subtype selectivity assay (AID 1347050; calls by dose curve; further: potency means the concentration at half of the fitted maximal effect). Put shortly:
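Antagonist mode: compounds (LOPAC1280, seven 1:5 dilutions) added 30 min before 1 nM hNppC stimulation of hNpr2-HEK293 cGMP-sensor cells; luminescence read before and 20 min after agonist at ambient temperature.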

A short description of assay [4]: NS1 protein of Zika virus - qHTS assay to identify small molecule inhibitors in human HEK 293 cells (AID 1347053). Further: nearly all actives have a fitted effect of over 55% in size. Further: potency means the concentration at half of the fitted maximal effect. The essentials: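 Read-out is a two-antibody TR-FRET for ZIKV NS1, normalized between uninfected cells and infected cells. Compound added 1 h before MR766 infection at MOI 0.5; human HEK 293 cells incubated 24 h, 37 C.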
Assay [5] deals with T1, Tyrosine-protein phosphatase non-receptor type substrate 1 (Homo sapiens) + Leukocyte surface antigen CD47 (Homo sapiens) (UniProt P78324+Q08722). The assay can be described thus: CD47-SIRPalpha protein protein interaction - LANCE assay qHTS validation (AID 1347057; active means well fitted curve in the direction sought with a large enough effect in the signal ratio, with a control signal flat, not every such curve was filed as active; the % refers to the signal ratio; further: series mostly up to about 38 µM). Put shortly: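 Inhibition of soluble CD47/SIRPalpha ectodomain association by titrated compounds, measured as 665/615 nm time-resolved FRET ratio after sequential 30 min room-temperature incubations.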
T1 sequence (P78324 whole entry, looked up, the tested form may be a part): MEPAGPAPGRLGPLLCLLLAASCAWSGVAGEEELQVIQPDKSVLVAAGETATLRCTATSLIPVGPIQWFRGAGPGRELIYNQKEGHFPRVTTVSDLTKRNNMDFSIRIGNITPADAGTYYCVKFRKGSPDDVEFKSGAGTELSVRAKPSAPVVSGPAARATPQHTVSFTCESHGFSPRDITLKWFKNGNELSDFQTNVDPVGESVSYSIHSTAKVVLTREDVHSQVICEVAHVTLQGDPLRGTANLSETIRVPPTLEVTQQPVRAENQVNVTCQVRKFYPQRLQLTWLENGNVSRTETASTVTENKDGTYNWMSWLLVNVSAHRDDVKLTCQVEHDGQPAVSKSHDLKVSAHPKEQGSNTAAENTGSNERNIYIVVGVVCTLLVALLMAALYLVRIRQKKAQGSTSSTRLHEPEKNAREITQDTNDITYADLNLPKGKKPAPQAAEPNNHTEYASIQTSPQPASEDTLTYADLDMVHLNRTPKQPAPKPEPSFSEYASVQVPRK
T1 sequence (Q08722 whole entry, looked up, the tested form may be a part): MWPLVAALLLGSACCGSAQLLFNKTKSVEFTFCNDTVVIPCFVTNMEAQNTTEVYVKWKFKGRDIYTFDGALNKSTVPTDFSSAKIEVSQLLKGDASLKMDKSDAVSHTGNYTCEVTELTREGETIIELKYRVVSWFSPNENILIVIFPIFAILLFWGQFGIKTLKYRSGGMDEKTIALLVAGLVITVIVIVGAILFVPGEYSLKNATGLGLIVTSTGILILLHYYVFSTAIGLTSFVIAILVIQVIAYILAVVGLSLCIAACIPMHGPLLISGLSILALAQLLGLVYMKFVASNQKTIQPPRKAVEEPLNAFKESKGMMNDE

Assay [6] concerns the target T1, Tyrosine-protein phosphatase non-receptor type substrate 1 (Homo sapiens) + Leukocyte surface antigen CD47 (Homo sapiens). The assay can be described thus: CD47-SIRPalpha protein protein interaction - Alpha assay qHTS validation (AID 1347059).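 Further: bead proximity luminescence from CD47 binding SIRPalpha after compound preincubation with SIRPalpha.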 Put shortly:
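AlphaScreen signal between CD47-His (12.5 nM) and biotin-SIRPalpha (25 nM) soluble extracellular domains, bead-captured via Ni-NTA and streptavidin. Compounds, in 7-point titrations, met SIRPalpha 30 min before CD47; PBS pH 7.4 with 0.05% IGEPAL.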

A short description of assay [7]: qHTS for Inhibitors of the Functional Ribonucleoprotein Complex (vRNP) of Lassa (LASV) Arenavirus: LASV Primary Screen - GLuc reporter signal (AID 1347082; calls by dose curve; tested in HEK293 reporter line; further: nearly all actives have a fitted effect of over 60% in size; further: potency means the concentration at half of the fitted maximal effect). (In general: In qHTS, concentration-response curves come from the screen itself.)
Assay [8] is described as follows: qHTS for Inhibitors of the Functional Ribonucleoprotein Complex (vRNP) of Lassa (LASV) Arenavirus: Viability assay - alamar blue signal for LASV Primary Screen (AID 1347083; calls by dose curve; tested in HEK293 reporter line; further: nearly all actives have a fitted effect of over 80% in size; further: potency means the concentration at half of the fitted maximal effect).
Assay [9] concerns the target Parathyroid hormone/parathyroid hormone-related peptide receptor (Homo sapiens) (UniProt Q03431). Description: qHTS for PTHR1 Agonists: Optimization Screen against the NCGC LOPAC library (AID 1347079).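 Further: GloSensor cAMP luminescence in HEK-293 GP2 cells expressing human PTHR1 with IBMX.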 Put shortly:
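HEK-293 GP2 cells, PTHR1 + GloSensor cAMP; 3000 cells/well, o/n. Luciferin + IBMX 0.5mM each (stock), 1 hr 37C. Cpd titration, 1 hr 37C. Lum after 15 min RT. Ctrl M-PTH(1-15) top 10uM.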

In assay [10] the target is T1, Tyrosine-protein phosphatase non-receptor type substrate 1 (Homo sapiens) + Leukocyte surface antigen CD47 (Homo sapiens). The assay can be described thus: CD47-SIRPalpha protein protein interaction - HTRF assay qHTS validation (AID 1347058; active means well fitted curve in the direction sought with a large enough effect in the signal ratio, not every such curve was filed as active; the % refers to the signal ratio; further: series mostly up to about 38 µM). The essentials:
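Soluble extracellular domains (6His-CD47, Avi-tag-biotinylated SIRPalpha) in PBS pH 7.4 with 0.05% IGEPAL CA-630. Compounds were preincubated 30 min at RT with CD47 and anti-His-Eu, then SIRPalpha and SAV-XL665 were added. TR-FRET 665/615 ratio.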

Atrial natriuretic peptide receptor 2 (Homo sapiens), sequence (P20594 whole entry, looked up): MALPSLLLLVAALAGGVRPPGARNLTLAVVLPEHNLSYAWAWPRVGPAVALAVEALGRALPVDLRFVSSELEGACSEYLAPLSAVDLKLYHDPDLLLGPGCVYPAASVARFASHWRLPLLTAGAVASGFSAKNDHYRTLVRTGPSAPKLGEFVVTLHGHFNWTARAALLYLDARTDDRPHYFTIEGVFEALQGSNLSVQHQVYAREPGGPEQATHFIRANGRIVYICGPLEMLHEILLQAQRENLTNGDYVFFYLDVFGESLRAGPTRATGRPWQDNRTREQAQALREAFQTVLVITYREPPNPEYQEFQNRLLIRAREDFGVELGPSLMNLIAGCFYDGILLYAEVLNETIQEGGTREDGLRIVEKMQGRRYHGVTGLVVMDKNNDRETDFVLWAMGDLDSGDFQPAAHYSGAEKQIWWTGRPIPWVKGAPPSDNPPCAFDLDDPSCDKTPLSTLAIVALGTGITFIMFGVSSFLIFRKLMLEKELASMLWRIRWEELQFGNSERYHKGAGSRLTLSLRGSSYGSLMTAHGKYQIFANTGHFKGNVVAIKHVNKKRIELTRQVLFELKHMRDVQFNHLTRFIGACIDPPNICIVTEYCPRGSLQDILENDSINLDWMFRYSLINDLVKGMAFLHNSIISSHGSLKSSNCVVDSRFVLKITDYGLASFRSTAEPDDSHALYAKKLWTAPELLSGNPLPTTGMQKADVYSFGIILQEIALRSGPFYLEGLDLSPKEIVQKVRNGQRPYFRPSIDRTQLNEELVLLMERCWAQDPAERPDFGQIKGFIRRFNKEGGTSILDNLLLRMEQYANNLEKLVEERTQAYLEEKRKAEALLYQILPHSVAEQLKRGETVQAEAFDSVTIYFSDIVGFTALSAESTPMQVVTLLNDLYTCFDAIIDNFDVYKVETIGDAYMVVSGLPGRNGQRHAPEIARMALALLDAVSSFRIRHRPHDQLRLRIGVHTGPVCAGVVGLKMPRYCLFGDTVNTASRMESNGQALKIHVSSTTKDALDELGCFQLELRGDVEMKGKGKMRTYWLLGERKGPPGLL
Atrial natriuretic peptide receptor 1 (Homo sapiens), sequence (P16066 whole entry, looked up): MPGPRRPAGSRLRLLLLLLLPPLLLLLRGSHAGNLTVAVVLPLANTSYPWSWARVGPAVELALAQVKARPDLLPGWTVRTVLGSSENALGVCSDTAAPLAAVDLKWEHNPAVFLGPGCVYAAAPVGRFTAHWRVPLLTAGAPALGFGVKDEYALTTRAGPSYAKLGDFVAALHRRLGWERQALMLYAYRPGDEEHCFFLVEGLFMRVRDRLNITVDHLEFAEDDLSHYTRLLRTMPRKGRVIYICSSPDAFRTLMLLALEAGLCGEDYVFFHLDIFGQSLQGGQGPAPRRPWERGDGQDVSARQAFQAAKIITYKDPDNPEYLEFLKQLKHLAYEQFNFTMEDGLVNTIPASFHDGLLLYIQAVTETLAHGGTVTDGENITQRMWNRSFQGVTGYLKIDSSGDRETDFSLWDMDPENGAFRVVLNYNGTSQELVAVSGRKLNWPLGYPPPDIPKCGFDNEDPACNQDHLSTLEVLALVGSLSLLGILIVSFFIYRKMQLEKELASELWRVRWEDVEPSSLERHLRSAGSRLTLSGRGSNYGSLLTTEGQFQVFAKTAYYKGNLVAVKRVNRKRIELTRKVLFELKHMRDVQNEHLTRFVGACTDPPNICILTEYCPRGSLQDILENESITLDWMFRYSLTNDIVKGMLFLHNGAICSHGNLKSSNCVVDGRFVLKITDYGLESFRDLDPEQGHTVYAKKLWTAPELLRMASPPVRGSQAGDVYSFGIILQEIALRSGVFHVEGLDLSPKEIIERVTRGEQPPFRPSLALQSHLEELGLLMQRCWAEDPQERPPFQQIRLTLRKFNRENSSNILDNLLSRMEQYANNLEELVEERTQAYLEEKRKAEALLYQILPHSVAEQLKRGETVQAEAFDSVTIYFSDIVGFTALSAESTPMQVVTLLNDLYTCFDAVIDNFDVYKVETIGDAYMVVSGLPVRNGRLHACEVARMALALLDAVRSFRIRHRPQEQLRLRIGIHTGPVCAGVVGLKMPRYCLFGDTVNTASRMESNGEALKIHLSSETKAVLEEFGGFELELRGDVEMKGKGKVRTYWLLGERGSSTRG
Parathyroid hormone/parathyroid hormone-related peptide receptor (Homo sapiens), sequence (Q03431 whole entry, looked up): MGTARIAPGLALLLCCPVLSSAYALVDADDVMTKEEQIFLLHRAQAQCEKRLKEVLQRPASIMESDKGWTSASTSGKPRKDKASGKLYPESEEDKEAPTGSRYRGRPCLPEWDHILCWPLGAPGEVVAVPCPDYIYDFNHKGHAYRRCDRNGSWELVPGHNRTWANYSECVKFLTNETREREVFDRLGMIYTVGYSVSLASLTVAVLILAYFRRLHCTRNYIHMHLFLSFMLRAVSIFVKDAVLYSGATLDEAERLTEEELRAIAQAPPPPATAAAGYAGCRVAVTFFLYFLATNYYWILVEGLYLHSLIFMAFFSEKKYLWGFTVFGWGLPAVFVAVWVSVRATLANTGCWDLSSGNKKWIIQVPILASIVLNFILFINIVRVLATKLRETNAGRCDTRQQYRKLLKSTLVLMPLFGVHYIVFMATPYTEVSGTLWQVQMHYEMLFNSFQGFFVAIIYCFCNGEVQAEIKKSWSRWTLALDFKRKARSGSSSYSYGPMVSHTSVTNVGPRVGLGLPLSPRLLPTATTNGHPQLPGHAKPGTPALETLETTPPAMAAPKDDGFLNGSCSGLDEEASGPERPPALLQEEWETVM

For the compound `CCCN1CCC[C@H](c2cccc(O)c2)C1`, the Potency entry in assay [1], in assay [2], in assay [3], in assay [4], in assay [6] and in assay [7] was “inactive” in each case. Moreover, the Potency entry in [8] is “inactive”. Also, in [5], the result was inactive.
On to `CC[C@@H](C(N)=O)N1CCCC1=O`, for which the Potency entry in assay [1], in assay [2], in assay [3], in assay [4] and in [6] was “inactive” throughout.
Regarding `NCCc1c[nH]c2ccc(O)cc12`, the Potency result in [1], in [2], in assay [3], in [4], in assay [6] and in [7] was “inactive” each time. In addition, the Potency result in [8] was “inactive”.
Consider `NC(CCP(=O)(O)O)C(=O)O` (configuration not stated), for which the Potency result in assay [1], in assay [2], in assay [3], in assay [4], in [6] and in [7] was “inactive” in each case. For the same compound, in [8], the Potency entry is “inactive”.
As for `O=C(O)CC[N+](=O)[O-]`, the Potency result in assay [1], in assay [2], in assay [3], in assay [4], in assay [6] and in assay [7] was “inactive” in each case. Besides, the Potency entry in assay [8] was “inactive”.
`CC(Cc1ccc(O)cc1)NCC(O)c1cc(O)cc(O)c1` (configuration not stated): the Potency entry in assay [1], in [2], in [3], in [4], in [6] and in [7] was “inactive” each time. Further, the Potency entry in [8] was “inactive”. Also, the compound was called inactive in assay [9].
In the case of `NC1CCc2cc(O)c(O)cc2C1` (configuration not stated), the Potency entry in [1], in assay [2], in [3], in [4], in assay [6] and in [7] was “inactive” throughout. Also, the Potency entry in assay [8] was “inactive”.
For `c1ccc2sc(C3(N4CCCCC4)CCCCC3)cc2c1`, the Potency result in [1], in [2], in assay [3], in assay [4], in [6] and in assay [7] was “inactive” each time. Also, the Potency entry in assay [8] was “inactive”. In addition, the result in assay [5] and in [10] was inactive.
For `CCCN(CCC)C1CCc2ccc(O)cc2C1` (configuration not stated), the Potency entry in assay [1], in assay [2], in [3], in assay [4], in [6] and in assay [7] was “inactive” in each case. Moreover, in assay [8], the Potency entry is “inactive”. Moreover, in assay [5], the result was inactive.
Turning to `Cc1nccc2c1[nH]c1ccccc12`, the Potency result in assay [1], in assay [2], in [3], in [4], in assay [6] and in assay [7] was “inactive” each time. Further, the Potency result in [8] was “inactive”. In addition, the outcome in assay [5] and in assay [9] was inactive.
On to `CNCCc1ccc(O)c(O)c1`, for which the Potency result in assay [1], in [2], in assay [3], in assay [4], in assay [6] and in assay [7] was “inactive” each time. In addition, the Potency entry in [8] was “inactive”. The outcome in assay [5] was inactive.
As for `NC1CC1c1ccccc1` (configuration not stated), the Potency result in assay [1], in [2], in assay [3], in [4], in assay [6] and in assay [7] was “inactive” each time. Moreover, in [8], the Potency entry is “inactive”. Also, the result in [5] and in assay [10] was inactive.
For the compound `C[C@@H](N)Cc1cnc[nH]1`, the Potency entry in assay [1], in assay [2], in [3], in assay [4], in [6] and in assay [7] was “inactive” throughout. For the same compound, the Potency entry in [8] is “inactive”. In addition, the compound was classed as inactive in assay [9].
Regarding `COC(=O)c1cncn1C(C)c1ccccc1` (configuration not stated), the Potency result in [4], in assay [7] and in assay [8] was “inactive” in each case.
On to `C[C@@]12OC(=O)[C@]1([C@@H](O)[C@@H]1C=CCCC1)NC(=O)[C@H]2CCCl`, for which the Potency in assay [4] was 833 nM (active); in [7], 34.3 µM (active).
For the compound `CC(=O)Nc1ccc(OC[C@](C)(O)C(=O)Nc2ccc([N+](=O)[O-])c(C(F)(F)F)c2)cc1`, the Potency result in assay [4] and in assay [7] was “inactive” in each case.
With `Nc1ccc([N+](=O)[O-])cc1`, in assay [4], the Potency result is “inactive”.
As to `S=C(NC1CCCCC1)N1CCC(c2cnc[nH]2)CC1`, the Potency result in assay [2], in assay [3], in assay [4], in assay [6], in [7] and in [8] was “inactive” each time.
In the case of `O=c1[nH]c2ccccc2n1C1CCN(Cc2ccc(-c3[nH]c4cc5ncnc5cc4nc3-c3ccccc3)cc2)CC1`, the Potency in [4] is 18700 nM (active).
For the compound `O=C1CCCN1CC#CCN1CCCC1`, the Potency entry in [1], in [2], in assay [3], in assay [4], in [6] and in assay [7] was “inactive” each time. Moreover, the Potency result in assay [8] was “inactive”.
As for `CC[C@@]1(O)C(=O)OCc2c1cc1n(c2=O)Cc2cc3ccccc3nc2-1`, the Potency entry in assay [1], in assay [2], in assay [3], in [6] and in assay [7] was “inactive” throughout. The Potency in assay [4] was 11.8 nM (active) and inactive; in assay [8], 193 nM (active) and 199 nM (active).
Turning to `O=C(O)Cc1cnc[nH]1`, the Potency result in [1], in [2], in assay [3], in assay [4], in assay [6] and in assay [7] was “inactive” in each case. Besides, in [8], the Potency entry was “inactive”.
`C[N+]1(C)C2CCC1CC(OC(=O)C(CO)c1ccccc1)C2` (configuration not stated): the Potency result in [1], in assay [2], in [3], in assay [4], in [6] and in assay [7] was “inactive” each time. The Potency result in [8] is “inactive”.
Take `CS(=N)(=O)CC[C@H](N)C(=O)O` (some centres not stated): the Potency entry in assay [1], in [2], in assay [3], in [4], in assay [6] and in assay [7] was “inactive” each time. Moreover, the Potency result in assay [8] was “inactive”.
Regarding `C[N+](C)(C)CC(=O)O`, the Potency entry in assay [4], in assay [6], in assay [7] and in [8] was “inactive” in each case. For the same compound, the outcome in assay [5] was inactive.
Consider `CC(C)NC(C)Cc1ccc(I)cc1` (configuration not stated), for which the Potency entry in assay [1], in assay [3], in [4], in assay [6], in assay [7] and in assay [8] was “inactive” each time. The result in assay [10] was inactive.
On to `CC(C)[C@H]1C(=O)N[C@H](CO)Cc2c[nH]c3cccc(c23)N1C`, for which the Potency result in [4] and in assay [7] was “inactive” throughout.
With `COc1ccc2c(c[n+](C)c3c4cc5c(cc4ccc23)OCO5)c1OC`, the Potency is 13.1 µM (active) in assay [1], 16.9 µM (active) in assay [2] and 14.7 µM (active) in assay [3]. For the same compound, the Potency result in assay [6] was “inactive”. Also, the outcome in assay [9] was inactive.
With `COc1ccc2c(c1)[C@]13CCCCC1C(C2)N(C)CC3` (some centres not stated), the Potency entry in assay [4] and in assay [7] was “inactive” in each case.
Turning to `COc1ccc(C(=O)c2c(C)n(CCN3CCOCC3)c3cc(I)ccc23)cc1`, the Potency entry in [4] was “inactive”.
As to `COc1ccc(N(C(=O)Oc2c(C)cccc2C)c2ccnc(Nc3ccc(N4CCN(C)CC4)cc3)n2)c(OC)c1`, the Potency result in assay [4] and in [7] was “inactive” throughout.
As to `CN(C)[C@@H]1C(=O)C(C(N)=O)=C(O)[C@@]2(O)C(=O)C3=C(O)c4c(O)cccc4[C@@](C)(O)[C@H]3[C@H](O)[C@@H]12`, the Potency result in assay [4], in assay [7] and in assay [8] was “inactive” in each case.
With `NC(=O)CN1CC(O)CC1=O` (configuration not stated), the Potency result in assay [1], in [3], in assay [4], in assay [6], in [7] and in [8] was “inactive” throughout.
Take `O=C(Nc1ccncc1)C(=O)c1cn(Cc2ccc(Cl)cc2)c2ccccc12`: in [4], the Potency was 9.3 nM (active). Further, the Potency result in assay [7] was “inactive”.
The like results for `CO[C@H]1CCC(O[C@H]2C[C@H]([C@]3(C)CC[C@]4(C[C@H](O)[C@@H](C)[C@@H]([C@@H](C)C=C(C)C(=O)[C@H](C)C[C@H](C)C(=O)O)O4)O3)O[C@]3(O[C@@H]([C@H]4O[C@@](O)(CO)[C@H](C)C[C@H]4C)C[C@H]3C)[C@H]2C)O[C@H]1C` (some centres not stated) were, in that order, 743 nM (active) and “inactive”.
As for `CC(N[C@H]1C[C@H]1c1ccccc1)c1ccc2c(c1)OCCO2` (some centres not stated), the Potency result in assay [4] and in assay [7] was “inactive” in each case.
In the case of `C[C@]12CC[C@H]3[C@@H](CCC4=CC(=O)CC[C@@]43C)[C@H]1CC[C@H]2OC(=O)CCC1CCCC1`, the Potency result in [4] and in assay [7] was “inactive” each time.
On to `CC(C)(O)C(=O)Nc1ccc([N+](=O)[O-])c(C(F)(F)F)c1`, for which, in [4], the Potency entry was “inactive”.
